# Experimental data reported in PubChem BioAssay (NCATS).
# Values without a mark were called inactive. Calls follow the shape of the full dose curve.
# Biological target: Glucocorticoid receptor (Homo sapiens) (UniProt P04150)
# Assay: GR-EFC Redistribution (AID 451)
# Conditions: CHO-K1 GR-EFC translocation, beta-gal luminescence, 2 h
# Source text: NIH Molecular Libraries Screening Centers Network [MLSCN]
# NIH Chemical Genomics Center [NCGC]
# The glucocorticoid receptor (GR) is a cytoplasmic receptor that belongs to the nuclear receptor family of ligand-dependent transcription factors. Upon glucocorticoid binding to its receptor, the glucocorticoid-GR complex translocates into the nucleus, where it binds as a dimer to specific DNA sequences (glucocorticoid response elements), enhancing or suppressing transcription of a wide variety of glucocorticoid-responsive genes. In addition to their important roles in normal physiology and metabolism, glucocorticoids are administered exogenously as treatments for a wide variety of allergic, autoimmune, and neoplastic conditions. Identification of compounds that modulate aspects of GR signalling would be useful in dissecting glucocorticoid response pathways as well as developing GR modulators with more targeted clinical effects.
# Traditionally, GR modulators have been identified using receptor binding or direct transactivation assays. However, assays for glucocorticoid-dependent nuclear translocation can also be used to screen for compounds affecting GR signaling.
# Immunocytochemical staining has been used to assay for GR translocation, but is not suitable for high throughout screening due to the multiple reagent addition and wash steps required. Recently, a novel cell-based GR assay in Enzyme Fragment Complementation (EFC) format was developed by DiscoveRx (Fremont, CA). The assay uses EFC of b-galactosidase (b-gal) as an indicator of GR-translocation in engineered CHO-K1 biosensor cells. The enzyme acceptor (EA) fragment of b-gal resides in the nucleus , as designed through the use of a proprietary set of sequence additions and modifications. The small peptide enzyme donor (ED) fragment of b-gal is fused directly to the C-terminus of GR, and is localized in the cytoplasm is the absence of receptor signaling. Upon binding to a GR ligand, the complex translocates to the nucleus, where intact enzyme activity is restored by complementation and b-gal activity is detected. We optimized this GR-EFC assay in homogenous 1536-well plate assay format for high throughput screening.
# NCGC Assay Protocol Summary:
# CHO-K1 cells stably expressing NLS-enzyme acceptor fragment (EA) of b-gal and GR-enzyme donor (ED) fragment of b-gal were maintained in F12 medium (Invitrogen, Carlsbad, CA) at 37 Celsius degrees under a humidified atmosphere containing 5% CO2 and 95% air. The medium contained 10% FBS, 2 mM L-glutamine, 50 U/ml penicillin 50 ug/ml streptomycin, and 250 ug/ml hygromycin and 500 ug/ml G418 (Invitrogen).
# GR-translocation was measured beta-gal enzyme activity using the PathHunter Detection Kit containing cell membrane permeablizing reagent and beta-gal substrate (DiscoveRx, Fremont, CA). All compounds were screened as titrations from 0.6 nM to 46 uM final concentration. The assay was performed in 1536-well format as follows:
# 5 uL cell suspension (1,000 cells)/well
# Incubation at 37 Celsius degrees for two hours
# 1.25 uL 1X detection buffer from the kit supplied by DiscoveRx
# Incubation at room temperature for one hour
# Read plate in luminescence mode in ViewLux plate reader (PerkinElmer)
# Keywords: NIH Roadmap, MLSCN, MLI, MLSMR, GR-EFC, GREFC, qHTS, NCGC
# Potency is read from the fitted curve at half-maximal effect.
# Chain of Glucocorticoid receptor (Homo sapiens) (P04150 whole entry, looked up): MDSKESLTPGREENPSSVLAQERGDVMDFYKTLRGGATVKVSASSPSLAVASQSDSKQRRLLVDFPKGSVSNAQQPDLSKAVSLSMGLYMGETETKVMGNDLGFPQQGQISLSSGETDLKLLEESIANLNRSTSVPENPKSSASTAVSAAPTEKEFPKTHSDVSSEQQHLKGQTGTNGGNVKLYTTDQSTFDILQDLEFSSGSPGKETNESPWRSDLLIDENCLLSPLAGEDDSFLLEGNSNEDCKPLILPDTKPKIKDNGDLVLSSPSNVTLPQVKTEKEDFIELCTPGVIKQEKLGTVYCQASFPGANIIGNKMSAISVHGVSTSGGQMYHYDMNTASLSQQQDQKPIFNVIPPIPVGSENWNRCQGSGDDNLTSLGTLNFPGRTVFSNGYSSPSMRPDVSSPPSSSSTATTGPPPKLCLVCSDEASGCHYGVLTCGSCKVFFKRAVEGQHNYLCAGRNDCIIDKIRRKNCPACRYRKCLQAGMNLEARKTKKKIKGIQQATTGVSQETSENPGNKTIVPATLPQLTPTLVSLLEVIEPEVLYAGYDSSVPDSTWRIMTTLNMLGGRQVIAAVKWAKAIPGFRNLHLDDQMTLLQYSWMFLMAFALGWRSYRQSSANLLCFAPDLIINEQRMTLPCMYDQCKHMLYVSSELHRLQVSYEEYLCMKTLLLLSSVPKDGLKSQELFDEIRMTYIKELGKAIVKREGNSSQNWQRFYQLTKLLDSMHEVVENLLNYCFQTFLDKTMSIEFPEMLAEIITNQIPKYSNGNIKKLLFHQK
row,Compound,Potency
1,COc1ccc2[nH]cc(CCNc3ncnc4ccc(-c5cccc(C#N)c5)cc34)c2c1,> 46 µM
2,CN(Cc1ccco1)c1ncnc2ccc(-c3cccc(NS(C)(=O)=O)c3)cc12,> 46 µM
3,O=c1cc(-c2cccc(O)c2)oc2c(O)c(O)ccc12,> 46 µM
4,COc1ccc2[nH]cc(CCNc3ncncc3-c3ccoc3)c2c1,> 46 µM
5,COc1ccccc1CNc1cc(-c2cccnc2)ncn1,> 46 µM
6,CN1CCN(c2ncc3nc(-c4ccccc4)c(=O)n(Cc4cccs4)c3n2)CC1,> 46 µM
7,CN(C)C(=O)c1ccc(-c2ccc3ncnc(Nc4ccc(F)cc4)c3c2)cc1,> 46 µM
8,COc1cccc(Nc2ncc3nc(-c4cc(F)cc(F)c4)c(=O)n(CCC#N)c3n2)c1,> 46 µM
9,COCCn1c(=O)c(CCc2ccccc2)nc2cnc(Oc3ccccc3)nc21,> 46 µM
10,CN1CCN(c2ncc3nc(-c4cn(C)c5ccccc45)c(=O)n(C[C@H]4CCCO4)c3n2)CC1,> 46 µM
11,Cc1cnc(CNc2ncnc3ccc(-c4ccccc4Cl)cc23)cn1,> 46 µM
12,COc1cccc(Nc2ncc3ncc(=O)n(CCC#N)c3n2)c1,> 46 µM
13,c1ccc(Nc2nc(-c3cccnc3)nc3ccccc23)cc1,> 46 µM
14,c1ccc(CNc2nc(-c3cccnc3)nc3ccccc23)cc1,> 46 µM
15,Cc1nc2cnc(N3CCOCC3)nc2n(CCc2ccccc2)c1=O,> 46 µM
16,Cc1ccccc1-c1nc(Nc2ccncc2)c2ccccc2n1,> 46 µM
17,COc1cccc(-c2nc(NC3CC3)c3ccccc3n2)c1,> 46 µM
18,COCCn1c(=O)c(-c2ccccc2)nc2cnc(Oc3cccc(Cl)c3)nc21,> 46 µM
19,Cc1ncc(COP(=O)(O)O)c(C)c1O,> 9.22 µM
20,COc1cccc(Nc2ncc3ncc(=O)n(Cc4ccc(F)cc4)c3n2)c1,> 46 µM

row,Compound,Potency
1,CN1CCN(c2nc(-c3cccnc3)nc3ccccc23)CC1,> 46 µM
2,CC(=O)[C@@]1(O)Cc2c(O)c3c(c(O)c2[C@H](O[C@H]2C[C@H](N)[C@H](O)[C@H](C)O2)C1)C(=O)c1ccccc1C3=O,> 46 µM
3,Cc1ccccc1-c1ccc2ncnc(NCCN3CCOCC3)c2c1,> 46 µM
4,COc1ccc(CNc2ncncc2-c2ccccc2OC)c(OC)c1,> 46 µM
5,COc1ccc(-n2c(=O)c(-c3cccs3)nc3cnc(N4CCN(C)CC4)nc32)cc1,> 46 µM
6,COc1ccc(-c2nc3cnc(N4CCOCC4)nc3n(-c3ccc(OC)cc3)c2=O)cc1,> 46 µM
7,CN(C)c1ncc2nc(CCc3ccccc3)c(=O)n(Cc3cccs3)c2n1,> 46 µM
8,CN1CCN(c2ncc3nc(CCc4ccccc4)c(=O)n(Cc4cccs4)c3n2)CC1,> 46 µM
9,COc1cccc(Nc2ncc3nc(-c4ccc(F)cc4)c(=O)n(CCC#N)c3n2)c1,> 46 µM
10,Clc1ccccc1-c1nc(Nc2ccncc2)c2ccccc2n1,> 46 µM
11,Cn1c(=O)c(-c2ccc(Cl)cc2)nc2cncnc21,> 46 µM
12,CN(C)c1nc(-c2cccc(C#N)c2)nc2ccccc12,> 46 µM
13,CN1CCN(c2ncnc3ccc(-c4cccc(C#N)c4)cc23)CC1,> 46 µM
14,CCNc1ncc2nc(CCc3ccccc3)c(=O)n(CCC#N)c2n1,> 46 µM
15,N=C(N)c1ccc(N=Nc2c(O)ccc3c2[nH]c2ccccc23)cc1,> 9.22 µM
16,COc1ccccc1CNc1nc(-c2cccc(NS(C)(=O)=O)c2)nc2ccccc12,> 46 µM
17,O=c1c(CCc2ccccc2)nc2cncnc2n1Cc1ccccc1,> 46 µM
18,CN(C)c1ncc2ncc(=O)n(Cc3cccs3)c2n1,> 46 µM
19,O=S(=O)(O)C1CCNCC1,> 46 µM
20,COc1ccc2[nH]cc(CCNc3ncncc3-c3ccccc3Cl)c2c1,> 46 µM
